PABP1 MLLE inh: inhibitors of microRNA-mediated deadenylation, human PABP1 MLLE binding | P11940 | GST-MLLE / FITC-PAM2 fluorescence polarization | inhibition, % at 20 µM | 0.36% of 360,000 active | AID 588489; in the data active = inhibition above about 35%, passing the limit was not always enough;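 also: plate controls were DMSO wells with GST-MLLE for no effect and wells lacking GST-MLLE protein for full effect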
PERK inhibitor: inhibitors of human PERK kinase | Q9NZJ5 | CHO PERK-DD fusion, SEAP luminescence translation reporter | inhibition, % at 5.6 µM | 0.17% of 220,000 active | AID 1416;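 active = inhibition above the mean inhibition of all tested compounds plus 3 SD, set separately per screening campaign, cut at about 2.9% in these data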;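 also: PERK kinase domain activated by AP20187 dimerizer at 100 nM; 0% = DMSO with dimerizer and 100% = rapamycin at 8.4 µM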
eIF4E-4G inh: blocks eIF4E binding to eIF4G; TR-FRET eIF4E-eIF4GI(517-606) binding, 2 h; P63073+Q04637; 0.37% of 220,000 active; inhibition, % at 21.7 µM;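 active = inhibition above about 30%, limit read from the data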;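 also: 0% = full FRET control wells and 100% = background wells lacking eIF4GI fragment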
PABP polyA inh: PABP-poly(A) binding inhibition; P11940; PABP-poly(A) RNA binding, fluorescence polarization; calls only at 35 µM; 1% of 290,000 active;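 also: calls also rest on retests at 20 µM and on dose response follow-up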
eIF4H inh: inhibitors of RNA binding by human eIF4H; Q15056; eIF4H fluorescence polarization binding assay; inhibition, % at 35 µM; 0.94% of 290,000 active; AID 2012;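 also: calls also rest on retests at 20 µM and on dose response follow-up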
The depositor's hits bear a star; i = inactive; ? = inconclusive; . = no result given; + = active, no number; [ ] = dose if it differs, or a comment. An excerpt weighted towards active compounds, which were near 1.6% of everything screened. Unless noted, no rule for the calls is given here.

SMILES	PABP1 MLLE inh	PERK inhibitor	eIF4E-4G inh	PABP polyA inh	eIF4H inh
COc1ccc(NCC(=O)N/N=C/C=C/c2ccccc2[N+](=O)[O-])cc1	12	0	3	+	-2
CSc1ccc(CN2CCC2(C)C(=O)NCc2ccc3c(c2)OCO3)cc1 (centres undefined)	-9	.	.	.	.
COc1cc2c(cc1OC)C(c1ccccc1F)NCC2 (centres undefined)	5	.	.	i	0
CC1=C(C(=O)N2CCOCC2)C(c2c(F)cccc2F)NC(=O)N1 (centres undefined)	3	1	0	i	2
CC(C)(CO)Nc1ncnc2onc(-c3ccc(F)cc3)c12	5	.	.	+	92*
CC(=O)Nc1ccc(S(=O)(=O)NNC(=O)COc2cccc(C)c2)cc1	31	2	33*[fluorescence artefact?]	i	-6
Cc1ccc(S(=O)(=O)Cc2ccc(C(=O)O)o2)cc1	22	1	14	+	86*
CC[n+]1c(/C=C/c2ccc(OC)c(OC)c2)ccc2ccccc21	-141	.	.	+	1
CCc1nnc(NS(=O)(=O)c2ccc(NC(=S)NC(=O)/C=C/c3ccccc3)cc2)s1	20	1	2	i	8
Cc1cccc(C)c1OCC(=O)Nc1ccc(N2CCOCC2)cc1	0	1	6	i	3
CCc1nnc(NC(=O)CSc2sc3c(O)cc(=O)[nH]c3c2C#N)s1	-27	.	.	+	90*
Cc1c(C(=O)NCC(c2ccco2)N2CCCC2)sc2ccccc12 (centres undefined)	-10	.	.	.	.
COc1cccc(C(O)c2nc(-c3cc(F)cc(F)c3)cs2)c1 (centres undefined)	10	.	.	.	.
COc1ccccc1NS(=O)(=O)c1ccc(O)c(NC(=S)NCC2CCCO2)c1 (centres undefined)	40*	1	-3	i	0
CCn1c(C)cc(C)c(C#N)c1=O	10	1	1	i	6
O=C(N/N=C\C=C\c1ccc([N+](=O)[O-])o1)c1cccs1	-19	.	.	+	100*
CC(C)c1ccc(CNC(=O)C(=O)Nc2nccs2)cc1	2	2	0	i	3
COc1cc(C(CC(=O)N2CCCC2)c2c(OC)cc(OC)c3ccc(=O)oc23)cc(OC)c1OC (centres undefined)	43*	.	3	i	52*
CC1(C)Cc2c(c(-c3ccco3)[nH]c(=O)c2C#N)CS1	61*	1	2	i	122
CCNc1nc(-c2cc(C)n(Cc3ccco3)c2C)cs1	4	1	-6	i	?
Cc1ccc(NC(=O)CC2SC(=Nc3ccc(O)cc3)NC2=O)cc1 (centres undefined)	-41	1	-1	i	0
COc1ccc(-c2nc3oc4cc(OC)ccc4c(=O)c3c(=O)n2Cc2ccco2)cc1	15	-1	8	i	0
COC(=O)c1ccccc1C(=O)c1ccc2c(c1)NC(=O)CO2	-4	1	-1	i	10
Cc1sc2nc(SCC(=O)NCc3ccco3)n(C)c(=O)c2c1C	-4	0	-7	i	2
O=C(c1ccc(NC(=O)C(c2ccccc2)c2ccccc2)cc1)c1ccc(C(=O)O)c(C(=O)O)c1	13	.	.	+	78*
SMILES	PABP1 MLLE inh	PERK inhibitor	eIF4E-4G inh	PABP polyA inh	eIF4H inh
COc1ccc(N)c2c1C(=O)c1ccccc1C2=O	10	0	2	i	12
COc1ccc(N=C2NC(=O)/C(=C/c3ccco3)S2)cc1	-22	-1	0	i	66*
COC(=O)c1ccc(OC(=O)c2ccc(OC)cc2)c(OC)c1	16	0	2	+	53*
COc1ccc(CNC(=O)COC(=O)c2ccc(S(=O)(=O)NCc3ccco3)cc2)cc1	-5	.	.	.	.
COC(=O)[C@H](CCSC)NC(=O)Nc1cccc(Br)c1	-16	1	-2	i	-6
Cc1ccc(/C=C2\C(=O)Nc3ccccc32)o1	23	0	1	+	87*
CN(c1ccccc1)S(=O)(=O)c1cccc(C(=O)NC2CCCCC2)c1	85*	.	.	.	.
N#CC1=C(N)C(C#N)(C#N)C(c2ccc[nH]2)C2CCCC=C12 (centres undefined)	-21	1	-4	?	?
COc1ccc(C(=O)O)cc1NC(=S)NC(=O)CSc1ccc(Cl)cc1	40*	.	.	i	-13
Cc1c(C(=O)OCC(C)C)[nH]c2c1C(=O)CC(c1ccco1)C2 (centres undefined)	-12	0	1	i	22
O=C(N/N=C\C=C\c1ccco1)c1cncc(Br)c1	-7	1	-2	+	66*
Cc1cccc(N2CCN(C(=O)CCc3nc4ccccc4c(=O)[nH]3)CC2)c1C	18	.	.	.	.
CC(=O)c1c(N2CCN(C)CC2)nc(=S)n(Cc2ccccc2)c1C	23	1	16	i	41
O=C(CN1CCN(Cc2cccc(F)c2)CC1)Nc1ccccc1F	7	.	.	i	3
CC(NC(=O)c1cccc2c1Oc1ccccc1S2)C(=O)O (centres undefined)	16	.	.	.	.
CC1CCN(C(=O)CSc2nnc(-c3ccc(S(=O)(=O)N4CCOCC4)cc3)n2C)CC1	-7	0	-1	+	53*
CCOC(=O)C1CCN(C(=O)/C=C/c2ccc3c(c2)OCO3)CC1	-2	.	.	i	-9
CCCCn1c(N)c(C(=S)NC(=O)CC(C)C)c(=O)n(C)c1=O	41*	0	2	i	6
Cc1cc(C)cc(NC(=O)COC(=O)c2cc(=O)[nH]c(=O)[nH]2)c1	9	0	-10	i	-6
COc1cccc(CNC(=O)C(=O)NCC(c2ccco2)N2CCOCC2)c1 (centres undefined)	-9	0	-7	i	5
CC(C)(C)n1nnnc1CN(Cc1ccco1)Cc1cc2cc3c(cc2[nH]c1=O)OCO3	32	0	-13	i	49
c1ccc2c(c1)OCc1cn[nH]c1-2	0	0	51*	i	-9
Cc1cccc(NC(=O)CCc2nnc3ccc(NCc4ccco4)nn23)n1	4	.	.	i	80*
Cc1ccc(-n2nc3cc(C)c(NC(=S)NC(=O)/C=C/c4ccco4)cc3n2)cc1	-5	0	5	+	68*
c1ccc(COc2cncc(-c3cccnc3)c2)cc1	0	.	.	.	.
CC1(C(=O)NS(=O)(=O)c2cccc(OC(F)F)c2)CCN1C(=O)CC(c1ccccc1)c1ccccc1 (centres undefined)	14	.	.	.	.
O=C(N/N=C/c1cc(Br)c(Br)o1)C(O)c1ccccc1 (centres undefined)	-22	1	6	i	63*
O=C(NC(=S)Nc1cccnc1)c1cc2ccccc2o1	41*	0	1	i	34
